{"source": "patent US20110177501", "about": "“BIOSENSOR FOR DETECTION AND VISUALISATION OF SINGLE-STRANDED DNA” (MEDICAL RESEARCH COUNCIL, published 2011)", "target": "6-IATR-E. coli SSB (G26C) (Escherichia coli, UniProt P0AGE0 SEQ:1-177, G26C)", "experiment": "competition; stated only as similar result to IDCC-G26C", "details": "tags: 6-IATR label on Cys26; chain copies: 4 (stated, tetramer); ssDNA", "data": [{"sequence": "TTTTTTTTTTTTTTTTTTTTTTTTTTTTTTTTTTTTTTTTTTTTTTTTTTTTTTTTTTTTTTTTTTTTTT", "values": [{"measurement": "binding signal", "result": "~28", "unit": "fold Kd vs unlabeled SSB"}]}]}
